# ChEMBL document CHEMBL1961873, “Compounds: GSK PKIS; Assays: Nanosyn kinase panel” (2012)
# What was measured:
# [1] = biological target: Sphingosine kinase 1 (Homo sapiens) (UniProt Q9NYA1); conditions: at 1 µM;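 note: mean SPHK1 inhibition value reported from the GSK PKIS kinase panel screen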
# [2] = biological target: T1, Sphingosine kinase 2 (Homo sapiens) (UniProt Q9NRA0); conditions: at 0.1 µM
# T1 sequence (whole entry): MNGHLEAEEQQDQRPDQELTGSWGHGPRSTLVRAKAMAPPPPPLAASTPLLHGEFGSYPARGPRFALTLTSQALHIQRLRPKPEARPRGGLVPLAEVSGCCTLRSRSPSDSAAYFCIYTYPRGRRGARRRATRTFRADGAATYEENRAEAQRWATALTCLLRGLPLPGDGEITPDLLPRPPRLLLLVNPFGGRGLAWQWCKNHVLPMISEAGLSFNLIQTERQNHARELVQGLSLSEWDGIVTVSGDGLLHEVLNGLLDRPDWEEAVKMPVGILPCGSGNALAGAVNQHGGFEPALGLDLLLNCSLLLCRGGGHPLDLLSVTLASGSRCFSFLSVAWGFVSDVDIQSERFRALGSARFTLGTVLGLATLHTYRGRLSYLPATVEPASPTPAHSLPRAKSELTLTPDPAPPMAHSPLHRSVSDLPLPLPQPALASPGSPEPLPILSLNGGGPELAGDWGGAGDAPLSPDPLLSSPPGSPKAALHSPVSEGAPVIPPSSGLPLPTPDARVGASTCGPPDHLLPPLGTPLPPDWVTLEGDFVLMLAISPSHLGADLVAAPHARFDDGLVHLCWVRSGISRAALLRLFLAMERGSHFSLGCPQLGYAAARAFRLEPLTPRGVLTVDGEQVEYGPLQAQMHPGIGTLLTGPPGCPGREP
# [3] = biological target: T1, Sphingosine kinase 2 (Homo sapiens); conditions: at 1 µM
# [4] = biological target: Casein kinase II subunit alpha (Homo sapiens) (UniProt P68400); conditions: at 0.1 µM
# Casein kinase II subunit alpha (Homo sapiens), sequence (P68400 whole entry, looked up): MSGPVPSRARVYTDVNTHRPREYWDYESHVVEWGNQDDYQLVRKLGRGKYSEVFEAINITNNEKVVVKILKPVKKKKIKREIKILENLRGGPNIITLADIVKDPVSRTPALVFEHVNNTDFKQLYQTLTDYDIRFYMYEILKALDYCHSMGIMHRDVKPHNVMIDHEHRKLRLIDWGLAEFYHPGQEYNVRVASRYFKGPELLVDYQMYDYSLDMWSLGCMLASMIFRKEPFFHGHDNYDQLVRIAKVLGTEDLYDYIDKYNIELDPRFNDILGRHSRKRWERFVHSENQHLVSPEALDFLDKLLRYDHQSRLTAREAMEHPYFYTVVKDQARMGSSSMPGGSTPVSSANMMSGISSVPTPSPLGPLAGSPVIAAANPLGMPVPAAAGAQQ
# [5] = biological target: Casein kinase II subunit alpha (Homo sapiens) (UniProt P68400); conditions: at 1 µM
# [6] = biological target: T2, Inhibitor of nuclear factor kappa-B kinase subunit alpha (Homo sapiens) (UniProt O15111); conditions: at 0.1 µM
# T2 sequence (whole entry): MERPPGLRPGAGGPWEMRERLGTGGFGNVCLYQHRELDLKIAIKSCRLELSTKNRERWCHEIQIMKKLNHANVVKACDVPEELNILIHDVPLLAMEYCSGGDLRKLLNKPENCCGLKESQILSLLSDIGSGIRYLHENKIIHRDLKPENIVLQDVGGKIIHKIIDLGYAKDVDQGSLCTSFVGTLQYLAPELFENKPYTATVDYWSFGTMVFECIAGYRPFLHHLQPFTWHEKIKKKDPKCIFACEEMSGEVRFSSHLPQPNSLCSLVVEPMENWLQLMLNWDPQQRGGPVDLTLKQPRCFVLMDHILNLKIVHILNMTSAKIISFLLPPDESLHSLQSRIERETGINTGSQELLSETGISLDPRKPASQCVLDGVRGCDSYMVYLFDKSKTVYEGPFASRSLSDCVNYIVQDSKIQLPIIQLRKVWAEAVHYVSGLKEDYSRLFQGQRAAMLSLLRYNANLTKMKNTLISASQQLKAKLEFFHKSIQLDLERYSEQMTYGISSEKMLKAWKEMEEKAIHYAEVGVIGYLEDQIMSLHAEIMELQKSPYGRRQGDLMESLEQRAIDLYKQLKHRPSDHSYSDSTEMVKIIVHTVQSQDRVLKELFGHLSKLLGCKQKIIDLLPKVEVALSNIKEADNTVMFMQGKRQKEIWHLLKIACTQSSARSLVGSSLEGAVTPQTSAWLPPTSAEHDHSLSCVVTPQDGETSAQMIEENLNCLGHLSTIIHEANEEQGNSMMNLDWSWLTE
# [7] = biological target: T2, Inhibitor of nuclear factor kappa-B kinase subunit alpha (Homo sapiens); conditions: at 1 µM
# [8] = biological target: T3, Inhibitor of nuclear factor kappa-B kinase subunit beta (Homo sapiens) (UniProt O14920); conditions: at 0.1 µM
# T3 sequence (whole entry): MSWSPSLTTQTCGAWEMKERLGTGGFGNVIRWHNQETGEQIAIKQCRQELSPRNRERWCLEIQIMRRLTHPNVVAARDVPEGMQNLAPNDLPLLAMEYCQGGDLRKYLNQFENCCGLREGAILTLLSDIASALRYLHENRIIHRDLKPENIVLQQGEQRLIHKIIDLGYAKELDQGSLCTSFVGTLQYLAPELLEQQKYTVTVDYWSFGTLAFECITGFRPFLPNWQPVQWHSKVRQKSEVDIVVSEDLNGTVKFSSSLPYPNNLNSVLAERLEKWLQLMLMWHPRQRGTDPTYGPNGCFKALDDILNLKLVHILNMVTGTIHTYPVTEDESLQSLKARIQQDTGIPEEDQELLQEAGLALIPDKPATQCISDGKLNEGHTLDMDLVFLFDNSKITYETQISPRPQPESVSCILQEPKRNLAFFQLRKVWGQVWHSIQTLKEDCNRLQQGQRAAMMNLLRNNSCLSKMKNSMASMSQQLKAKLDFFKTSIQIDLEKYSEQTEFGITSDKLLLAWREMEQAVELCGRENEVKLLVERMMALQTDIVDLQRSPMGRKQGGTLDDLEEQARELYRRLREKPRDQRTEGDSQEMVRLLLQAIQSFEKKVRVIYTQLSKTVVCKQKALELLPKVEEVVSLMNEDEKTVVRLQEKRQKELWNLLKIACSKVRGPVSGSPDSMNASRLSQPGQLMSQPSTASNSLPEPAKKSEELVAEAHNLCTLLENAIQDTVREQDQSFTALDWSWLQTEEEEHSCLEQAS
# [9] = biological target: T3, Inhibitor of nuclear factor kappa-B kinase subunit beta (Homo sapiens); conditions: at 1 µM
# [10] = biological target: T4, Inhibitor of nuclear factor kappa-B kinase subunit epsilon (Homo sapiens) (UniProt Q14164); conditions: at 0.1 µM
# T4 sequence (whole entry): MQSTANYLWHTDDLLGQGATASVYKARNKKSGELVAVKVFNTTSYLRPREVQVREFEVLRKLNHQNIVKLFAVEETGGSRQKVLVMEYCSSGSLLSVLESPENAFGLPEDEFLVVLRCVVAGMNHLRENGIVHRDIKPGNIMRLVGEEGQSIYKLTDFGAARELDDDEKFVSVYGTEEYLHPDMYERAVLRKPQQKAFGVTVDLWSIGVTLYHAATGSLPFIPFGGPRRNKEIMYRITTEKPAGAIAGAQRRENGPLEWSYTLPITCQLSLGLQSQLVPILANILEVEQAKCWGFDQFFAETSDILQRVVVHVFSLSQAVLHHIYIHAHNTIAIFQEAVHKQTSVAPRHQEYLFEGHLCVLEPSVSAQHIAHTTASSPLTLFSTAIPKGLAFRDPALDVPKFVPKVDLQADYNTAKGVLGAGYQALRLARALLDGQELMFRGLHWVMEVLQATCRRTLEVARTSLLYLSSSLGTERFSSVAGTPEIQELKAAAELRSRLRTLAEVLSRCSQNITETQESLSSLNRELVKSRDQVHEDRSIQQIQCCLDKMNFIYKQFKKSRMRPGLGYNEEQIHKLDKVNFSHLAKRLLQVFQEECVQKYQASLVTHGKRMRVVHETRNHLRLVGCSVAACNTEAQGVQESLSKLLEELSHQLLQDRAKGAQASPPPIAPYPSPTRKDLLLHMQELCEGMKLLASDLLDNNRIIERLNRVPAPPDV
# [11] = biological target: T4, Inhibitor of nuclear factor kappa-B kinase subunit epsilon (Homo sapiens); conditions: at 1 µM
# [12] = biological target: T5, Serine/threonine-protein kinase Nek1 (Homo sapiens) (UniProt Q96PY6); conditions: at 0.1 µM
# T5 sequence (whole entry): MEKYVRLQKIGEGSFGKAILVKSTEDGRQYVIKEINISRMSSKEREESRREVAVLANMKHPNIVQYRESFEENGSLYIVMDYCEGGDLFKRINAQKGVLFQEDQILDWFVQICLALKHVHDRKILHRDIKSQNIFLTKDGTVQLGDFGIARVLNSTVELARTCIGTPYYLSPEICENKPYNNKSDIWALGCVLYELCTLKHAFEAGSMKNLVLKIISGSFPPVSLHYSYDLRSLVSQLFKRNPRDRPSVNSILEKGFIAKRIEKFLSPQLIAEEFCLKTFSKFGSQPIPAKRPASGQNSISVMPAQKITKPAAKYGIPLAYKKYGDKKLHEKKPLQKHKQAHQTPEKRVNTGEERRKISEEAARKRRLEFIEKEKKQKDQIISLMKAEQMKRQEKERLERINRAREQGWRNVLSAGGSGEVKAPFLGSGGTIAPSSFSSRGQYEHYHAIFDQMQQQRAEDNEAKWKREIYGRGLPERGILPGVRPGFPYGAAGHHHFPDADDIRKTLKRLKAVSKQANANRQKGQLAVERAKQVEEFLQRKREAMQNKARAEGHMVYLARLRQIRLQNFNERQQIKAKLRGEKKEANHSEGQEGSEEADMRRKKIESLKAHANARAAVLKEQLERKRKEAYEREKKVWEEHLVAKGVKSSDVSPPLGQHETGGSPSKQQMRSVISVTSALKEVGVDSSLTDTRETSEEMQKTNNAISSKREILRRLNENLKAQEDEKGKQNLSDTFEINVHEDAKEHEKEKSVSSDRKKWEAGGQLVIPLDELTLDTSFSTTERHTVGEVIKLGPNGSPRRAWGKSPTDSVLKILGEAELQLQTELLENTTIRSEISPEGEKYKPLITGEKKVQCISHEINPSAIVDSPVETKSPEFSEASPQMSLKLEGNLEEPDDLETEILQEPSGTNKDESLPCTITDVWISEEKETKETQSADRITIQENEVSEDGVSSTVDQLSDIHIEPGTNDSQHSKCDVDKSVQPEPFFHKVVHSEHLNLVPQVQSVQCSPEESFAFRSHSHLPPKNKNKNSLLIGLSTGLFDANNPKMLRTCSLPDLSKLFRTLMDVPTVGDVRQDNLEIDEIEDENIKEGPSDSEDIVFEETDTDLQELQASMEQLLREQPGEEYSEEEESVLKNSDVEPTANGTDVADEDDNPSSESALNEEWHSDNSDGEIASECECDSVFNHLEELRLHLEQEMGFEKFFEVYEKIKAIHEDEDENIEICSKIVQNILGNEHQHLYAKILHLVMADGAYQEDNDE
# [13] = biological target: T5, Serine/threonine-protein kinase Nek1 (Homo sapiens); conditions: at 1 µM
# [14] = biological target: T6, Serine/threonine-protein kinase Nek2 (Homo sapiens) (UniProt P51955); conditions: at 0.1 µM
# T6 sequence (whole entry): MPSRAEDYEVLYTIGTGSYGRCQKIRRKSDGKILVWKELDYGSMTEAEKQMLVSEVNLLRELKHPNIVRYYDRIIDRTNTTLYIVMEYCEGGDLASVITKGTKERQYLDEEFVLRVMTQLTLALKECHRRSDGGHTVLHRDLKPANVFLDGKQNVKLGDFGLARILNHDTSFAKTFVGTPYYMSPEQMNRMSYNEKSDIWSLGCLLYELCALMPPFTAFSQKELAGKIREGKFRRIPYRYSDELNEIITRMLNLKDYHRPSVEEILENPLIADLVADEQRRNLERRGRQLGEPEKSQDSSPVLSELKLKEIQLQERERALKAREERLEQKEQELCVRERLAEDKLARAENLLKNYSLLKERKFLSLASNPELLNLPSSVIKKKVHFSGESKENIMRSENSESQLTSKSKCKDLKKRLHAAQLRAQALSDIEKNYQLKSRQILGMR
# [15] = biological target: T6, Serine/threonine-protein kinase Nek2 (Homo sapiens); conditions: at 1 µM
# [16] = biological target: Serine/threonine-protein kinase Nek6 (Homo sapiens) (UniProt Q9HC98); conditions: at 0.1 µM
# Serine/threonine-protein kinase Nek6 (Homo sapiens), sequence (Q9HC98 whole entry): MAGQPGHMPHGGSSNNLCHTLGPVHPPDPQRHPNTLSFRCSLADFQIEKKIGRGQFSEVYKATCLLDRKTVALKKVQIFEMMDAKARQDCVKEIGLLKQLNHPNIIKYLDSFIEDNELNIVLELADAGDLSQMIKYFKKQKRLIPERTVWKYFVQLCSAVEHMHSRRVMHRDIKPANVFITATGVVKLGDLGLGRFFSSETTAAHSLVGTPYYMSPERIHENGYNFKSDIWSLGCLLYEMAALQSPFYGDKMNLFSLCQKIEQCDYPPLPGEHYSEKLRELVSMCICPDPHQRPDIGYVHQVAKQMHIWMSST
# [17] = biological target: Serine/threonine-protein kinase Nek6 (Homo sapiens) (UniProt Q9HC98); conditions: at 1 µM
# [18] = biological target: Serine/threonine-protein kinase Nek7 (Homo sapiens) (UniProt Q8TDX7); conditions: at 0.1 µM
# Serine/threonine-protein kinase Nek7 (Homo sapiens), sequence (Q8TDX7 whole entry, looked up): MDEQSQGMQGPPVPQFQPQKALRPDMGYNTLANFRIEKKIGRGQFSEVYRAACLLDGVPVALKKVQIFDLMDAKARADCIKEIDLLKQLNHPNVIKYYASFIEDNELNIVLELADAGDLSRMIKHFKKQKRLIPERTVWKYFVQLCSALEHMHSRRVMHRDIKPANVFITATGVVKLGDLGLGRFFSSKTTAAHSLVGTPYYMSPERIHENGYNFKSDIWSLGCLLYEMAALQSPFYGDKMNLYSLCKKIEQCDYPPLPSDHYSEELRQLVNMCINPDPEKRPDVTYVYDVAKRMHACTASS
# [19] = biological target: Serine/threonine-protein kinase Nek7 (Homo sapiens) (UniProt Q8TDX7); conditions: at 1 µM
# [20] = biological target: T7, Serine/threonine-protein kinase Nek9 (Homo sapiens) (UniProt Q8TD19); conditions: at 0.1 µM;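 note: reported value is the mean percent inhibition of NEK9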
# T7 sequence (whole entry): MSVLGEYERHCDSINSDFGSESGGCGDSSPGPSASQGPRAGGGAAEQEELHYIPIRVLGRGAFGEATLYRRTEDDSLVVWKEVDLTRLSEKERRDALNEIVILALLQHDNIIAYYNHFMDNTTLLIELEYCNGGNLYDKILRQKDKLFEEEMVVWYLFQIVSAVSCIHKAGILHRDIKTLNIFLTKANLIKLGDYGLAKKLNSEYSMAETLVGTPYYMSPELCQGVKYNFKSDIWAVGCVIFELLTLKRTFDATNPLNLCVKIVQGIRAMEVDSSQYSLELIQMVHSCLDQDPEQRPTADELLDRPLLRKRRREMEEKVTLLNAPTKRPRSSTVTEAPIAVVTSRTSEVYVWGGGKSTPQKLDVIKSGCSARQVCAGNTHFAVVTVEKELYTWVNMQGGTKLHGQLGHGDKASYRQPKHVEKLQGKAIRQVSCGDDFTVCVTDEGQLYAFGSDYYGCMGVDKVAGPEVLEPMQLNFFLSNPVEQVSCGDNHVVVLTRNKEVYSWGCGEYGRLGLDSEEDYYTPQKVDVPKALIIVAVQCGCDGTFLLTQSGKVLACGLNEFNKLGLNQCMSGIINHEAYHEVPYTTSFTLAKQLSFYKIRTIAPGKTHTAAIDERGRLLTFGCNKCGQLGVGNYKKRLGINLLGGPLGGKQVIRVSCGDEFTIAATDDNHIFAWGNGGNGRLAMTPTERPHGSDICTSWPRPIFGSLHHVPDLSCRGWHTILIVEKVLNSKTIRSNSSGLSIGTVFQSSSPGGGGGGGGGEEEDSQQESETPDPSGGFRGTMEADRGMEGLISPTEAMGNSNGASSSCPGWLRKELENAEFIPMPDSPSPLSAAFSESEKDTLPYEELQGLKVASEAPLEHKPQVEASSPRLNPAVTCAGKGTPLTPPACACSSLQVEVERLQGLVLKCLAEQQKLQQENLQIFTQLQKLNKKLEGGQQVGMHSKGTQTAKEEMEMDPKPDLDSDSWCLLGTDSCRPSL
# Sphingosine kinase 1 (Homo sapiens), sequence (Q9NYA1 whole entry): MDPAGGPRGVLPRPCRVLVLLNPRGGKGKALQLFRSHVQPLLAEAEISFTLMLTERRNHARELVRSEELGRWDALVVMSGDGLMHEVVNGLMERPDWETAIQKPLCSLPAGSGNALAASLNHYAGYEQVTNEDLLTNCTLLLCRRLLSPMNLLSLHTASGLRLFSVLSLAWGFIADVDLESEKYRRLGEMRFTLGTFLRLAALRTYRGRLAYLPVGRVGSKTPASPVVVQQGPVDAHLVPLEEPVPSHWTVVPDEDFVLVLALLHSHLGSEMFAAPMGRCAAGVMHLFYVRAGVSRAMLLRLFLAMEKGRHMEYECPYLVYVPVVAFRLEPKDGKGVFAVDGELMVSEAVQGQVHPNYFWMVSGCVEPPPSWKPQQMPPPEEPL
structure (smiles),measurement,setting,value
CCc1cccc(NC(=O)Nc2ccc(Oc3ccc4nc(NC(=O)OC)[nH]c4c3)cc2)c1,inhibition,[1],-3.46%
same,inhibition,[2],-1.39%
same,inhibition,[3],-2.51%
same,inhibition,[4],1.32%
same,inhibition,[5],4.86%
same,inhibition,[6],4.74%
same,inhibition,[7],-0.97%
same,inhibition,[8],3.09%
same,inhibition,[9],2.83%
same,inhibition,[10],2.77%
same,inhibition,[11],3.32%
same,inhibition,[12],0.6%
same,inhibition,[13],1.24%
same,inhibition,[14],1.78%
same,inhibition,[15],1.1%
same,inhibition,[16],0.58%
same,inhibition,[17],3.24%
same,inhibition,[18],-1.37%
same,inhibition,[19],-2.89%
same,inhibition,[20],3.74%
